Experimental data taken from ChEMBL document CHEMBL3988442, “University of Dundee, Small-Polar-MMV Screening Library” (2021).
For some of these results: Results with a measured potency or affinity are listed apart.

Assays:
[1] = target: T1, Methionyl-tRNA synthetase, putative (Leishmania donovani (strain BPK282A1)) (UniProt E9BF75); assay: Leishmania donovani Methionine tRNA synthetase (LdMetRS):v7. Dose response assay; format: functional; set-up: conc 80 nM, time 150 minutes
T1 sequence (whole entry): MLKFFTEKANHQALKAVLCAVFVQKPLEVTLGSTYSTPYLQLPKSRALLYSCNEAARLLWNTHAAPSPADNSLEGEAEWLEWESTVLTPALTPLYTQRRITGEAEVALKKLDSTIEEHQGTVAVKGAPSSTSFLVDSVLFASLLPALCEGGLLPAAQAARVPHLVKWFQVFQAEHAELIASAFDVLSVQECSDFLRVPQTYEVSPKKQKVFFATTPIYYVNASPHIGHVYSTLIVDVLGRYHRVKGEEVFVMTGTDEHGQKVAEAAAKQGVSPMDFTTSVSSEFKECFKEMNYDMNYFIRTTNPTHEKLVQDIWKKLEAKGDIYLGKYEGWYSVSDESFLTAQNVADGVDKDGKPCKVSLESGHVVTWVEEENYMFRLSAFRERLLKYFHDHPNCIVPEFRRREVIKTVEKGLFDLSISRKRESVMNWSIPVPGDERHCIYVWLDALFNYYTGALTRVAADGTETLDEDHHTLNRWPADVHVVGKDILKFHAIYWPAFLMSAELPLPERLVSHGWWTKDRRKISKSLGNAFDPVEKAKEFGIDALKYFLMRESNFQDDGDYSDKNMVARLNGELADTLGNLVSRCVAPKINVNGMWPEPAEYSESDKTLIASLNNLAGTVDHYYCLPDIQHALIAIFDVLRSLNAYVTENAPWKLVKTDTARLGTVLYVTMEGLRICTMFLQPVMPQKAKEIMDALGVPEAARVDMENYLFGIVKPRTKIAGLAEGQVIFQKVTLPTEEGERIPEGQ

[2] = target: Protein translocase subunit SecA (Escherichia coli (strain K12)) (UniProt P10408); assay: Assay to Identify E. coli SecA ATPase Inhibitors; format: functional; set-up: scale not given: direction of the effect not stated beside the values; details: 30 µM
[3] = target: T2, Ubiquitin-activating enzyme e1, putative (Leishmania donovani (strain BPK282A1)) (UniProt E9BSI1); assay: Leishmania donovani Ubiquitin Activating Enzyme (LdE1); format: functional; set-up: scale not given: direction of the effect not stated beside the values; details: 30 µM
T2 sequence (whole entry): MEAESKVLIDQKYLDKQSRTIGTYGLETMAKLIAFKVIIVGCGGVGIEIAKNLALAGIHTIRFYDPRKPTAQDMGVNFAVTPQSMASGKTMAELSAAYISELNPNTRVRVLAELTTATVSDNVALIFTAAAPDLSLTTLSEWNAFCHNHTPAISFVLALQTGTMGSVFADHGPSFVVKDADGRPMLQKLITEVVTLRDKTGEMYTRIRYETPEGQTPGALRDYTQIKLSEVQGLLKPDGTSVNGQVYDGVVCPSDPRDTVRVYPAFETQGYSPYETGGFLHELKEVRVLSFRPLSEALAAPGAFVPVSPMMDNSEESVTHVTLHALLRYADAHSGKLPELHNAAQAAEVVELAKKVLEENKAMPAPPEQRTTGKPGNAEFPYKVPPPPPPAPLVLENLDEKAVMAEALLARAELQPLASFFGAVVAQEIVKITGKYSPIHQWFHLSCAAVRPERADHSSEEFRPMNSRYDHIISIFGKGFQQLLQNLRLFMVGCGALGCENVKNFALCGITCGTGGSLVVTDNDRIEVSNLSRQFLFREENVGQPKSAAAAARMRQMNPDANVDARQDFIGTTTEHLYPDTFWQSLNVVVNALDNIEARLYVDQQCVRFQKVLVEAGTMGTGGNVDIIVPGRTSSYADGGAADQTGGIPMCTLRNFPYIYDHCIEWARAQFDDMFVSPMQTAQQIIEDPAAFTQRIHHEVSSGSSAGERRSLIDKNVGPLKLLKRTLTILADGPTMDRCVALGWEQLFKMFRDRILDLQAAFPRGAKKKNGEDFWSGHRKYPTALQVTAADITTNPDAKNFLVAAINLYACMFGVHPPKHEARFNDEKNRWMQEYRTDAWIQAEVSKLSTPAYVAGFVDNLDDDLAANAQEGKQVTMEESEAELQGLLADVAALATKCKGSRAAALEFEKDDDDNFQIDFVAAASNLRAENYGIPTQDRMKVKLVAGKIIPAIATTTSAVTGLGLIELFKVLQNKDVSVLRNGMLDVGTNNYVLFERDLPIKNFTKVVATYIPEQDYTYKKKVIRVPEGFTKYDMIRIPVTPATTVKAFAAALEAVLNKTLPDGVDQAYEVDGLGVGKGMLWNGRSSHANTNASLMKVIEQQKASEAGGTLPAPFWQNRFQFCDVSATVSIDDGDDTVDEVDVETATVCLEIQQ

[4] = target: T3, Aspartate--tRNA(Asp/Asn) ligase (Mycobacterium tuberculosis (strain ATCC 25618 / H37Rv)) (UniProt P9WFW3); assay: Assay for Asp RNA synthetase-1 from Mycobacterium tuberculosis; format: functional; set-up: scale not given: direction of the effect not stated beside the values; details: 30 µM; note: in the data most compounds retested in dose-response had high values
T3 sequence (whole entry): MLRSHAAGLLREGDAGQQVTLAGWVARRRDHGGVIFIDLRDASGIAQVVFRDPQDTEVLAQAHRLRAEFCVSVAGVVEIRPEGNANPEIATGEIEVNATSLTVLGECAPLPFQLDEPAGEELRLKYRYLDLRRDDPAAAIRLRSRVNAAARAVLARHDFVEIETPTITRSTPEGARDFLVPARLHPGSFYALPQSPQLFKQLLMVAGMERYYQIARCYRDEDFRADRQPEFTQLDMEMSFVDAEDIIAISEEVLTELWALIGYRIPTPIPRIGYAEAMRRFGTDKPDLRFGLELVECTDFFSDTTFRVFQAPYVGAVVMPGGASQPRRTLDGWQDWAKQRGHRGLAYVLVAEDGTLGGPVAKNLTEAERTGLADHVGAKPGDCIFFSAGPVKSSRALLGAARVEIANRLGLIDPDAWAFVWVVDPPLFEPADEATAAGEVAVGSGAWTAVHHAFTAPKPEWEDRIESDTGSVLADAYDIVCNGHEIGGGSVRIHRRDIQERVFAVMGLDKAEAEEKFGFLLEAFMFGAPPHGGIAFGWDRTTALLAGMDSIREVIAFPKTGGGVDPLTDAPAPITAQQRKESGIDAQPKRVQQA

[5] = target: AMP-activated protein kinase, AMPK (Homo sapiens) (UniProt P54646+O43741+P54619+Q9UGJ0+Q9Y478+Q13131+Q9UGI9); assay: AMP-dependent Kinase enzyme assay. An in vitro enzyme assay that detects ADP turnover that is directly proportional to AMPK activity. This uses naive AMPK that is activated during the assay with MK-8722; format: functional; set-up: scale not given: direction of the effect not stated beside the values; details: 30 µM
[6] = target: Sialic acid-binding Ig-like lectin 9 (Homo sapiens) (UniProt Q9Y336); assay: Hs-Siglec9 ALPHAscreen SOP 20170721; set-up: scale not given: direction of the effect not stated beside the values; details: 10 µM
[7] = tested on: Trypanosoma cruzi; assay: Trypanosoma cruzi phosphomannomutase and mannose-1-phosphate guanylyltransferase assay; format: functional; set-up: scale not given: direction of the effect not stated beside the values; details: 10 µM
[8] = target: T4, Arginase-2, mitochondrial (Homo sapiens) (UniProt P78540); assay: in vitro enzyme assay to detect the production of urea directly proportional to the activity of Arginase II; format: functional; set-up: scale not given: in the data most compounds retested in dose-response had high values; details: 33.3 µM
T4 sequence (whole entry): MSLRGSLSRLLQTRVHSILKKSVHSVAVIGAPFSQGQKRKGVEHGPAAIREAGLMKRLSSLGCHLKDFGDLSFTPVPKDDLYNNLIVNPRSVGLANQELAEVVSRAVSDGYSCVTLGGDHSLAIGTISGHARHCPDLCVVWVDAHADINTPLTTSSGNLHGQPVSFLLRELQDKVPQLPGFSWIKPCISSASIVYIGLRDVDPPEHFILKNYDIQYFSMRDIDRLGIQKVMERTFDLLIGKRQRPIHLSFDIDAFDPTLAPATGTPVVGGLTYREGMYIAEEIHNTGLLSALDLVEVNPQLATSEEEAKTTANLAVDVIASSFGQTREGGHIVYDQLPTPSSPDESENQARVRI

[9] = target: T5, Proteasome subunit beta (Trypanosoma cruzi) (UniProt O96673); assay: Trypanosoma cruzi proteasome chymotrypsin-like activity (TcProtChymo) assay.; format: functional; set-up: scale not given: in the data most compounds retested in dose-response had high values; details: 9.37 µM
T5 sequence (whole entry): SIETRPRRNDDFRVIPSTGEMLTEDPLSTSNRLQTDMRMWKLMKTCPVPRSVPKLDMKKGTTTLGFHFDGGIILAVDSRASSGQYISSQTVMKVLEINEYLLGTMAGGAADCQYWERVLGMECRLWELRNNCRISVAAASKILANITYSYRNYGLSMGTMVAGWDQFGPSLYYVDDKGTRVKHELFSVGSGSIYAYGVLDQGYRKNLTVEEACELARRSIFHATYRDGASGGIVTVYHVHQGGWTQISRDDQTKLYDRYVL

[10] = organism: Homo sapiens; assay: To identify inhibition of the IFN signalling (Jak-Stat) pathway via expression of an eGFP reporter gene under the control of an IFN-stimulated response element (ISRE) containing MxA promoter.; format: functional; set-up: scale not given: direction of the effect not stated beside the values; details: 30 µM
[11] = target: Shiga toxin 2 (Escherichia coli O157:H7) (UniProt P09385+P09386); assay: E. coli 0.157:H7 Shiga Toxin SOP - stx2 screening assay; format: functional; set-up: scale not given: direction of the effect not stated beside the values; details: 30 µM
[12] = target: T6, Tyrosyl-tRNA synthetase, putative (Trypanosoma cruzi (strain CL Brener)) (UniProt Q4DSP6); assay: Trypanosoma cruzi tyrosyl tRNA synthetase (TcYRS) _High Tyrosine SOP; format: functional; set-up: scale not given: in the data most compounds retested in dose-response had high values; details: 30 µM
T6 sequence (whole entry): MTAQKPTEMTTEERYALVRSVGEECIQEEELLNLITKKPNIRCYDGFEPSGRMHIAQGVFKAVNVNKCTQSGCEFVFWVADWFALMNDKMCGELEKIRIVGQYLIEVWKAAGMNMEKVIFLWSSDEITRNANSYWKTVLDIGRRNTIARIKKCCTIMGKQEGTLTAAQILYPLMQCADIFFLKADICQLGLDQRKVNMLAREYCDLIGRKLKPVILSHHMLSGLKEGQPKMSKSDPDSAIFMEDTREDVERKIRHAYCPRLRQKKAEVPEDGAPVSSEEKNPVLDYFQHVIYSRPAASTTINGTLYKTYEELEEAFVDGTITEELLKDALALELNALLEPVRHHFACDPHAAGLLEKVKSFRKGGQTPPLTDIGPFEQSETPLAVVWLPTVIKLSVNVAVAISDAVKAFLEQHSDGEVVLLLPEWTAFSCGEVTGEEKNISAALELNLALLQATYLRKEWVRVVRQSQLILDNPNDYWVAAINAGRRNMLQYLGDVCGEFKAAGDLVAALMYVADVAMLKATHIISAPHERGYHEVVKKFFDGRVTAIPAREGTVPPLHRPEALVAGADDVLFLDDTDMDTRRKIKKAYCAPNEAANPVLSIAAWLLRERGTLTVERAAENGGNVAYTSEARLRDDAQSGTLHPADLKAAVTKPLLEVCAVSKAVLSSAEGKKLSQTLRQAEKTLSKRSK

[13] = target: T6, Tyrosyl-tRNA synthetase, putative (Trypanosoma cruzi (strain CL Brener)); assay: Trypanosoma cruzi tyrosyl tRNA synthetase (TcYRS) SOP; format: functional; set-up: scale not given: direction of the effect not stated beside the values; details: 30 µM
[14] = target: Chromo domain-containing protein 1 (Saccharomyces cerevisiae (strain ATCC 204508 / S288c) (Baker's yeast)) (UniProt P32657); assay: ScCHD-1 Enzyme Inhibition Assay; format: functional; set-up: scale not given: in the data most compounds retested in dose-response had high values; details: 30 µM
Sequence of Chromo domain-containing protein 1 (Saccharomyces cerevisiae (strain ATCC 204508 / S288c) (Baker's yeast)) (P32657 whole entry, the tested form may be a part): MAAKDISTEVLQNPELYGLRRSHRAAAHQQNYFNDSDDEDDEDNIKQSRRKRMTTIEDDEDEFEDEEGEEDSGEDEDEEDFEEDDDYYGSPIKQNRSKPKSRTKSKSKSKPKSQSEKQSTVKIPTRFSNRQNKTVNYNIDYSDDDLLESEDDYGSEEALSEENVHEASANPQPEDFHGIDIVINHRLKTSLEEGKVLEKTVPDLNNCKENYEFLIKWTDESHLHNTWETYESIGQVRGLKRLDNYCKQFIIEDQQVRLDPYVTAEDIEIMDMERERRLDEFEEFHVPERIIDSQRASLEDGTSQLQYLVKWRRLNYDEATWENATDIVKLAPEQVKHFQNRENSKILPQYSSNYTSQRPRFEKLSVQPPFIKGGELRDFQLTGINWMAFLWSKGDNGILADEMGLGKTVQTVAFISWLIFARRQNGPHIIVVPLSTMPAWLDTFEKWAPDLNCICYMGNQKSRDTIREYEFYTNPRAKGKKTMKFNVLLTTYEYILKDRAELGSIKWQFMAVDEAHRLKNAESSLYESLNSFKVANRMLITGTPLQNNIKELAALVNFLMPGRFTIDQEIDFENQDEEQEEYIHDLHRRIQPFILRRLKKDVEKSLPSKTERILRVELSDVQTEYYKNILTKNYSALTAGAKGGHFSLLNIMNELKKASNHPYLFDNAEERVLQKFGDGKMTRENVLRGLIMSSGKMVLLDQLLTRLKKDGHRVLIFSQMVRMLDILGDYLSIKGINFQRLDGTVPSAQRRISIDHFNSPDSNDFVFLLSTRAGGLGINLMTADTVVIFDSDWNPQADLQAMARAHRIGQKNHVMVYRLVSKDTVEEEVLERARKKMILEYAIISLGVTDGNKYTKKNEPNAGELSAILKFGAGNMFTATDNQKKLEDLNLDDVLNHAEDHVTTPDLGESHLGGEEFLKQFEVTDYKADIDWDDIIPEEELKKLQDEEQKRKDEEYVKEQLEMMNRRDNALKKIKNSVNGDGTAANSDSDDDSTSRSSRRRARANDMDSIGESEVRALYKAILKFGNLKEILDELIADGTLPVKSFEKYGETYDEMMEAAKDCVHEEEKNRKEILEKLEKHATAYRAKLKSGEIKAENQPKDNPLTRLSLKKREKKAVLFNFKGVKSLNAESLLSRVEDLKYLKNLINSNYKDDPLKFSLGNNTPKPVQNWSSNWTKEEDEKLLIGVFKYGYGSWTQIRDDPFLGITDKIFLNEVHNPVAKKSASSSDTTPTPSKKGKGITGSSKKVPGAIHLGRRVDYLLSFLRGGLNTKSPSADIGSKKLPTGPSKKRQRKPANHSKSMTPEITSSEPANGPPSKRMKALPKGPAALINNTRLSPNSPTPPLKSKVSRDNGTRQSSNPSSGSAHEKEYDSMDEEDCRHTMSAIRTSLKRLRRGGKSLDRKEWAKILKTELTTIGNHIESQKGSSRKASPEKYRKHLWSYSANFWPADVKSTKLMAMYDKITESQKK

Sequence of Sialic acid-binding Ig-like lectin 9 (Homo sapiens) (Q9Y336 whole entry): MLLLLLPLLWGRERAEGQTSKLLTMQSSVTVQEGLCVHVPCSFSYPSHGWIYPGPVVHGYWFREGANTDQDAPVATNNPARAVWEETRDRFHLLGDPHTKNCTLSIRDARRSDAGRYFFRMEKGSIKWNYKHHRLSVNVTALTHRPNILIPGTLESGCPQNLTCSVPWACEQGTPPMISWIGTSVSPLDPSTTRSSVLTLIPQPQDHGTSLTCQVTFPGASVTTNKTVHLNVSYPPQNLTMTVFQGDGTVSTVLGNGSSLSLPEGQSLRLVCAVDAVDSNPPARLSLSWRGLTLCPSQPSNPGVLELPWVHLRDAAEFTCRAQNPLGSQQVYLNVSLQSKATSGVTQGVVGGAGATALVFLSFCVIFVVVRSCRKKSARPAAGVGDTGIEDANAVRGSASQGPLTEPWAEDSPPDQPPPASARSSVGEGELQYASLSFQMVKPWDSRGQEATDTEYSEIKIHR
Sequence of Protein translocase subunit SecA (Escherichia coli (strain K12)) (P10408 whole entry): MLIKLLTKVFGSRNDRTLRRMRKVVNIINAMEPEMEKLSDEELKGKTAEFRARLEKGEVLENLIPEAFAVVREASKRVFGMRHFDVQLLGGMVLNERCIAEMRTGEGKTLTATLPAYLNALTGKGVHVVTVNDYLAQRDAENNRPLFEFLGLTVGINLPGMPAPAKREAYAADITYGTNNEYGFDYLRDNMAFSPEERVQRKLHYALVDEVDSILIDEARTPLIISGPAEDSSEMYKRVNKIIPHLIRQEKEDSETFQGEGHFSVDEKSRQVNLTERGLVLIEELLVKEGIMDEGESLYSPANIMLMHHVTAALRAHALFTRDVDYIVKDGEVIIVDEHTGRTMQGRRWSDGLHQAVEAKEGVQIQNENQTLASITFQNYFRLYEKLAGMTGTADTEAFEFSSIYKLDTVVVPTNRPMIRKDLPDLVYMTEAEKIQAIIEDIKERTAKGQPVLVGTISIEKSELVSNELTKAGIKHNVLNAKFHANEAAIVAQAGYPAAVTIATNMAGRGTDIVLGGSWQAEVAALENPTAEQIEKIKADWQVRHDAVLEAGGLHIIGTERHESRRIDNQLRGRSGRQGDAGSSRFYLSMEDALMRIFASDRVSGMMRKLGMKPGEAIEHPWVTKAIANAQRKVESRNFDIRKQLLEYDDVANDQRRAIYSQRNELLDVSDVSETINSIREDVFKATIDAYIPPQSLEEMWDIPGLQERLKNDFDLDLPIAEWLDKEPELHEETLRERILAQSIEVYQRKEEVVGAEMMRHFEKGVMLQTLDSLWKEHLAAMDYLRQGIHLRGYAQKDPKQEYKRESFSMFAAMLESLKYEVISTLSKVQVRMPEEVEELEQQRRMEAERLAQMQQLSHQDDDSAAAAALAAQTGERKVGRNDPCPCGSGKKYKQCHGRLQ

FC(F)(F)c1cc(-c2cccs2)nc(N2CCN3CCCC3C2)n1 (centres undefined)
PXC50 ([1]; MAX_EFFECT 13.05483029): < 4
PXC50 ([1]; MAX_EFFECT 13.8381201): < 4

NC1CC1c1ccc(Cl)cc1Cl (centres undefined)
PXC50 ([1]; MAX_EFFECT 19.58174905): < 3
PXC50 ([1]; MAX_EFFECT 31.74946004): < 3

O=C(Cc1ccccn1)N1CCN2C[C@H](Oc3cccc(F)c3)C[C@H]2C1
Percent Effect [2]: -3.38%
Percent Effect [3]: 0%
Percent Effect [4]: 9.34%
Percent Effect [5]: 1.39%
Percent Effect [6]: -4.03%
Percent Effect [7]: 1.07%
Percent Effect [8]: -1.59%
Percent Effect [9]: 1.84%
Percent Effect [10]: 18.6%
Percent Effect [11]: -10.5%
Percent Effect [12]: -2.16%
Percent Effect [13]: -5.13%
Percent Effect [14]: -1.68%

NCC(O)c1cc(Cl)cc(Cl)c1 (centres undefined)
PXC50 ([1]; MAX_EFFECT 9.287257019): < 3
PXC50 ([1]; MAX_EFFECT 13.11787072): < 3
